PubChem BioAssay
Active and inactive are the calls of the source.

What was measured:
[1] = system: Human papillomavirus type 1a protein E7 (residues 44-93); experiment: HPV1a E7 fragment binders on microarrays, primary screen, biochemical, small-molecule microarray, residues 44-93, 635 nm fluorescence (AID 1108); conditions: small-molecule microarray binding, fluorescence 635 nm; higher = more signal;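 further: E7 fragment applied at 1 µg/mL in TBST for 1 h at 4 C; score combines spot fluorescence with its signal to noise ratio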
[2] = modulators of HCV replicon luciferase signal, primary screen, HCV replication inhibitor project, Huh7 cells, luciferase reporter (AID 1109); conditions: 48 h, higher = more signal;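 further: huh7 hepatoma cells harbouring a luciferase neomycin HCV replicon reporter; luciferase luminescence as measure of HCV replicon replication; test concentration not given here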
[3] = biological target: Left-right determination factor 2 (Homo sapiens) (UniProt O00292); experiment: LEFTY2 binders on small-molecule microarrays, primary screen, biochemical, small-molecule microarray, 635 nm fluorescence scan (AID 1110); conditions: LEFTY2 binding, higher = more signal
Chain of Left-right determination factor 2 (Homo sapiens) (O00292 whole entry, looked up): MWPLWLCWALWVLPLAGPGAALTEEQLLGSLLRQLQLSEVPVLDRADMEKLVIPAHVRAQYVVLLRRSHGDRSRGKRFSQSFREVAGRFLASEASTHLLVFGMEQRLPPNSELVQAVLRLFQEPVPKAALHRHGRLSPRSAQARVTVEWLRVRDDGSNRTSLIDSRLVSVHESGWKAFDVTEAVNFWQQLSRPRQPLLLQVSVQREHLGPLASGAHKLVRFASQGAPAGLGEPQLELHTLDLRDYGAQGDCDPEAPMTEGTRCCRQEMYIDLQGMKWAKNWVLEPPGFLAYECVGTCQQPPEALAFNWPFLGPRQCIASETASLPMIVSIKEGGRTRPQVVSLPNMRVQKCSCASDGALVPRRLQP

[4] = biological target: Calmodulin-1 (Homo sapiens) (UniProt P0DP23); experiment: CALM1 binders on microarrays, EGTA buffer, profiling panel, biochemical, small-molecule microarray, Cy5-labelled CALM1 (AID 1111); conditions: Cy5-CALM1 binding fluorescence, higher = more signal;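 further: labelled calmodulin applied in Tris saline Tween buffer holding calcium plus EGTA and DTT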
[5] = biological target: Calmodulin-1 (Homo sapiens) (UniProt P0DP23); experiment: calcium-bound CALM1 binders on microarrays, profiling panel, artefact control for SMM control-protein annotation, biochemical, small-molecule microarray, Cy5-labelled CALM1, plus calcium (AID 1112); conditions: Cy5-CALM1 binding fluorescence, higher = more signal;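 further: score merges spot fluorescence with signal to noise from triplicate slides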
[6] = small-molecule microarray binders of probe aWnt5a, primary screen, biochemical, biotinylated probe, 635/667 nm fluorescence (AID 1113); conditions: higher = more signal;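 further: score merges 667 nm fluorescence intensity with signal-to-noise per printed feature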
[7] = small-molecule microarray binders of probe aShh, primary screen, biochemical, biotinylated probe, 635/667 nm fluorescence (AID 1114); conditions: higher = more signal;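 further: probe is biotin-labelled aShh protein from a stem cell growth factor screen; measures binding of labelled protein to compounds printed on the slide; score merges feature fluorescence at 667 nm with signal-to-noise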
[8] = small-molecule microarray binders of probe aNog, primary screen, biochemical, biotinylated probe, 635/667 nm fluorescence (AID 1115); conditions: higher = more signal;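 further: probe is biotinylated aNog protein used at 0.15 µg/mL for 1 h at 4 C; z-score combines 667 nm fluorescence of each spot with its signal to noise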
[9] = biological target: Torsin-1A-interacting protein 1 (Homo sapiens) (UniProt Q5JTV8); experiment: LAP1 binders from COS7 cell lysate, primary screen, small-molecule microarray, 635/667 nm fluorescence (AID 1116); conditions: COS7-hLAP1 lysate binding, 635 nm fluorescence, higher = more signal
Chain of Torsin-1A-interacting protein 1 (Homo sapiens) (Q5JTV8 whole entry, looked up): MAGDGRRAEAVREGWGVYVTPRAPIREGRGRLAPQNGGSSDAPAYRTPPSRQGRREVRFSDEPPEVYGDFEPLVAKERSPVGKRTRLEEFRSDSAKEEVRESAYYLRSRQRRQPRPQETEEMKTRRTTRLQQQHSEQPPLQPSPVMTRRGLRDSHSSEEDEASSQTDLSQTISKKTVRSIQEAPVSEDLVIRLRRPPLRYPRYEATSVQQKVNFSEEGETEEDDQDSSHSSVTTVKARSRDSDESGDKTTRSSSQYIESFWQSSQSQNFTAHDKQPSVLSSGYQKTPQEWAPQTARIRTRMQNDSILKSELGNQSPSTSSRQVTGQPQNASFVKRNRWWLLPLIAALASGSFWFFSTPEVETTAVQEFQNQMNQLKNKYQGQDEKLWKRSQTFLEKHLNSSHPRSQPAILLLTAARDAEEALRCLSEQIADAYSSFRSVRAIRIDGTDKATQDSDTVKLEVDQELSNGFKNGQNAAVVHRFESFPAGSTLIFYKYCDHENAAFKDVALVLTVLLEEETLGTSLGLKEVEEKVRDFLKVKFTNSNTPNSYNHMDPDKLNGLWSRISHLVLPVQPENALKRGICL

[10] = biological target: Alpha-bungarotoxin (Bungarus multicinctus) (UniProt P60615); experiment: alpha-bungarotoxin binders on microarray, profiling panel, artefact control for SMM control protein annotation, biochemical, small-molecule microarray, Alexa647 label, 635/667 nm fluorescence (AID 1117); conditions: alpha-BTX-A647 binding fluorescence, higher = more signal
Chain of Alpha-bungarotoxin (Bungarus multicinctus) (P60615 whole entry, looked up): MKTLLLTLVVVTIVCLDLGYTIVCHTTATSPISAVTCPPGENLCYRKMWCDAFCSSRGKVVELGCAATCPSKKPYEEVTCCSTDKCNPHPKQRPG

[11] = biological target: Albumin (Bos taurus) (UniProt P02769); experiment: bovine serum albumin binders on microarray, profiling panel, artefact control for SMM control protein annotation, biochemical, small-molecule microarray, Alexa647 label, 635/667 nm fluorescence (AID 1118); conditions: BSA-A647 binding, fluorescence 635 nm, higher = more signal;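 further: score merges 667 nm emission intensity and signal-to-noise per printed compound spot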
Chain of Albumin (Bos taurus) (P02769 whole entry, looked up): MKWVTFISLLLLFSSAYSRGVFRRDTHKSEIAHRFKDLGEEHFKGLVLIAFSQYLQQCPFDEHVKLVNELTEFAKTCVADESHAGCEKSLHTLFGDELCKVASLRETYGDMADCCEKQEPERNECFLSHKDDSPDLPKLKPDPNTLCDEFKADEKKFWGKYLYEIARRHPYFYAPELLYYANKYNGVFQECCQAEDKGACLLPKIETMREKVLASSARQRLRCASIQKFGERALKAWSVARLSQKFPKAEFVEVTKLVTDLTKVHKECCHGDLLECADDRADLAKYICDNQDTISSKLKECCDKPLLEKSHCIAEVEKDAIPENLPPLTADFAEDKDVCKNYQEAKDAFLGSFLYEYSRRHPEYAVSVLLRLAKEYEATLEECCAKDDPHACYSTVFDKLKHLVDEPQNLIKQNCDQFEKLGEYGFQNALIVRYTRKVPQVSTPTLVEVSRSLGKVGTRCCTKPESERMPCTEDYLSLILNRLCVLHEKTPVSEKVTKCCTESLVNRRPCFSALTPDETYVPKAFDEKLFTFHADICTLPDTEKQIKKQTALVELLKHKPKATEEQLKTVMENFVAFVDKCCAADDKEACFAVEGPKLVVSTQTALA

[12] = small-molecule microarray binders of probe aXIP, primary screen, biochemical, NeuroSMM set, 635/667 nm fluorescence (AID 1119); conditions: higher = more signal, called active from +8 up or from −8 down;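 further: probe is the protein aXip251-270 applied at 1 µg/mL to compound-printed slides; binding of probe to printed compounds measured as 667 nm fluorescence plus signal to noise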
[13] = small-molecule binders of probe aNOTCH3, primary screen, biochemical, small-molecule microarray, 635/667 nm fluorescence (AID 1120); conditions: higher = more signal;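 further: probe is a biotin-tagged antibody raised against NOTCH3 rather than NOTCH3 protein; score merges spot fluorescence near 667 nm with spot signal to noise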
[14] = small-molecule binders of probe aNOTCH2, primary screen, biochemical, small-molecule microarray, 635/667 nm fluorescence (AID 1121); conditions: higher = more signal;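 further: score merges feature fluorescence read at 667 nm with its signal to noise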
[15] = biological target: Carbonic anhydrase 2 (Homo sapiens) (UniProt P00918); experiment: CAII small-molecule binders, profiling panel, biochemical, small-molecule microarray, Alexa647-labelled CAII (AID 1122); conditions: CAII-A647 binding fluorescence, higher = more signal
[16] = COS7 lysate on small-molecule microarray, probe aHis, 635 nm (AID 1123); conditions: COS7 cell lysate, fluorescence, higher = more signal;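 further: z-score combines 667nm fluorescence intensity with signal-to-noise per printed compound spot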
[17] = compound binding in COS7 lysate, probe aLAP1, primary screen, cell lysate, small-molecule microarray (AID 1124); conditions: probe aLAP1, fluorescence, higher = more signal;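 further: lysate comes from COS7 cells expressing LAP1 and is applied at 0.3 µg/mL; score merges spot fluorescence near 667 nm with signal-to-noise over triplicate slides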
[18] = system: Sam68 (KHDRBS1); experiment: Sam68 small-molecule binders, primary screen, biochemical, small-molecule microarray, 635 nm fluorescence (AID 1125); conditions: small-molecule microarray binding, higher = more signal;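 further: score merges 667 nm channel intensity with signal to noise over triplicate slides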
[19] = system: Chordin-like protein 2 (CHRDL2); experiment: CHRDL2 small-molecule binders, primary screen, biochemical, small-molecule microarray, 635 nm fluorescence (AID 1126); conditions: small-molecule microarray binding, fluorescence 635 nm; higher = more signal;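 further: printed compound slides probed with Chrdl2 protein at 4 µg/mL for 1 h at 4 C; score merges 667 nm emission intensity with signal to noise over three replicate slides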
[20] = biological target: Concanavalin-A (Canavalia ensiformis) (UniProt P02866); experiment: ConA small-molecule binders, primary screen, artefact control for SMM control protein annotation, biochemical, small-molecule microarray, Alexa647 label, 635 nm (AID 1127); conditions: ConA-A647 binding fluorescence, higher = more signal;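 further: z combines 667 nm emission intensity with signal-to-noise across three replicate slides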
Chain of Concanavalin-A (Canavalia ensiformis) (P02866 whole entry, looked up): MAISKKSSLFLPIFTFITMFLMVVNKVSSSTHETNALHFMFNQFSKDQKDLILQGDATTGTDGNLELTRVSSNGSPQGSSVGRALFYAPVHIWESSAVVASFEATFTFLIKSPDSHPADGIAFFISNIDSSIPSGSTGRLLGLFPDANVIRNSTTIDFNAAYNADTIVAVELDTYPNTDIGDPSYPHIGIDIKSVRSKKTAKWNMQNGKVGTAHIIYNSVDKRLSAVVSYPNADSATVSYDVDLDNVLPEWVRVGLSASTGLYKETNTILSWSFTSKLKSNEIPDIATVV

| Compound | composite z-score [1] | z-score [2] | composite z-score [3] | composite z-score [4] | composite z-score [5] | composite z-score [6] | composite z-score [7] | composite z-score [8] | composite z-score [9] | composite z-score [10] | composite z-score [11] | composite Z-score [12] | composite z-score [13] | composite z-score [14] | composite z-score [15] | composite z-score [16] | composite z-score [17] | composite z-score [18] | composite z-score [19] | composite z-score [20] |
| --- | --- | --- | --- | --- | --- | --- | --- | --- | --- | --- | --- | --- | --- | --- | --- | --- | --- | --- | --- | --- |
| C=C(COC)/C(=C/C[C@H](OC(C)=O)c1ccc(OCCO)cc1)c1cc(C(=O)OC)ccc1OC | 0.697 | -1.13 | 0.695 | -0.24 | -0.845 | -0.0792 | -0.169 | 0.449 | 2.13 | 0.0079 | -0.115 | 0.835 (inactive) | 0.0642 | -0.107 | 0.622 | 0.685 | -0.0565 | 1.07 | 0.501 | 0.519 |
| CC(C)C(=C=CC[C@H](O)c1cccc(OCCO)c1)C[C@H](O)c1cc(Cl)cc(Cl)c1O | 0.851 | -0.583 | 0.155 | -0.0005 | -0.698 | -0.126 | 0.23 | 0.0083 | 0.488 | 0.986 | 0.773 | -0.0673 (inactive) | 0.0916 | -0.154 | 0.374 | 1.14 | 0.0431 | 0.801 | -0.331 | 0.943 |
| CC1CC/C=C\[C@H]2OC34C=CCN(c5ccc(Cl)cc5)C(=O)[C@H]3N(CCCCCO)C(=O)[C@]4(C)C2C(=O)O1 (stereo not given in full) | -0.826 | 0.315 | -2.19 | -0.471 | 0.432 | -0.247 | -0.0626 | -0.163 | -0.614 | -1.16 | -1.08 | -0.0503 (inactive) | -0.288 | -0.117 | -0.482 | -0.779 | -0.3 | -0.682 | -1.67 | -1.03 |
| C=CCNC(=O)[C@H]1[C@@H]2C(=O)O[C@@H](c3ccccc3)[C@@H](c3ccccc3)N2[C@@H](c2ccc(O)cc2)[C@]12C(=O)N(C(=O)OCCOC)c1ccccc12 | 1.42 | -0.585 | 0.18 | 0.763 | -0.0816 | -0.0573 | -0.331 | -0.206 | 0.793 | 0.712 | 0.299 | 0.255 (inactive) | -0.091 | 0.0487 | 0.385 | 2.18 | 0.701 | 1.17 | 0.0889 | 0.745 |
| CCCC[C@@H]1C[C@H]1[C@@H](NC(=O)c1ccccc1)c1ccc(C(F)(F)F)cc1 | -1.52 | -0.444 | -1.06 | -0.17 | 0.87 | -0.0084 | -0.296 | -0.194 | -0.309 | -0.501 | -0.0844 | -0.157 (inactive) | 0.0562 | -0.0698 | 0.009 | -0.511 | -0.134 | -1.5 | -1.15 | -0.917 |
| COc1cc(CO)cc(I)c1O[C@H]1C=C(C(=O)NCCO)C[C@@H](NCc2ccc(F)cc2)[C@@H]1O | -1.08 | -4.07 | 0.275 | 0.433 | -0.918 | -0.202 | 0.0684 | -0.506 | 0.0217 | 0.2 | -1.03 | 0.328 (inactive) | -0.118 | -0.148 | 0.223 | 0.369 | 0.205 | 0.352 | 0.306 | 0.0901 |
| C#CCN([C@@H](Cc1ccc(O)cc1)C(=O)OC)[C@@H](/C=C/C1CC1)[C@H](O)Cc1ccccc1 | -0.184 | -3 | -0.0906 | -0.634 | -1.04 | -0.0425 | -0.223 | -0.407 | 0.0583 | -0.0345 | -0.865 | -0.0582 (inactive) | -0.0567 | -0.172 | -0.303 | 0.071 | 0.0995 | -0.0361 | 0.523 | -0.58 |
| O=C1OCC=C[C@H]2OC34C=CCN(c5ccc(Cl)cc5)C(=O)[C@H]3N(CCO)C(=O)[C@@H]4[C@@H]12 (stereo not given in full) | -0.0723 | -0.515 | -0.884 | -0.577 | 0.515 | -0.28 | -0.304 | -0.115 | 0.0143 | -0.003 | -0.212 | 0.703 (inactive) | -0.306 | -0.211 | 0.903 | 2.81 | 0.0653 | -0.381 | -1.52 | -0.606 |
| C=CCC(OC(C)=O)[C@@H]1[C@@H](N(Cc2cccc3ccccc23)C(=O)Cc2ccc(OC)cc2)c2cc(OCCCO)ccc2N1C(=O)c1ccc2ccccc2n1 (stereo not given in full) | 0.26 | -0.043 | 0.172 | 0.0729 | 0.259 | 0.0132 | -0.17 | -0.456 | 0.307 | 0.472 | 0.249 | 0.397 (inactive) | 0.0224 | -0.0515 | 0.189 | 0.979 | 0.449 | 0.404 | 0.173 | -0.212 |
| CCCCN1CC=CC23O[C@@H]4/C=C\CCC(C)OC(=O)C4[C@H]2C(=O)N(C(CO)C(C)C)[C@@H]3C1=O (stereo not given in full) | -0.164 | -0.768 | -0.406 | -0.708 | -0.926 | -0.0403 | 0.186 | -0.278 | 1.36 | -0.312 | 0.751 | 0.443 (inactive) | -0.126 | -0.12 | 0.815 | -0.407 | 1.13 | -0.468 | 0.212 | -0.409 |
| COc1cc(OC)c(C(O)C2C=CC3C(=O)N(C)C(=O)C3N2NC(=O)OC(C)(C)C)cc1Br (stereo not given) | 1.45 | -0.706 | 0.469 | 1.74 | 0.767 | 0.302 | 0.551 | 1.71 | 1.26 | 1.85 | 0.881 | 0.182 (inactive) | 0.398 | 0.354 | 0.584 | 3.05 | 0.91 | 1.3 | -0.251 | 1.09 |
